Among the data in PubChem BioAssay are z-score and composite z-score values, retold here.

Structures are written as SMILES. Active and inactive are the calls of the source. Unless noted, no rule for the calls is given here.

Assay [1] can be described thus: resazurin metabolic signal in HepG2 cells – cell-based, resazurin fluorescence, 24 h, PK04 Diversity Set, profiling panel (AID 1172). Also: test concentration not given here. The note with it: HepG2 viability, higher = more signal.
The nature of assay [2]: budding yeast growth changes without added modifier – OD600, strain BY4716, 24 h, basal condition, primary screen (AID 1173). The note with it: S. cerevisiae BY4716 growth, OD600, 24 h; higher = more signal, called active from +8 up or from −8 down.
Assay [3] in a line: viability profiling in MM1S myeloma cells – cell-based, resazurin fluorescence, basal, 24 h, PK04 Diversity Set, profiling panel (AID 1174). Also: test concentration not given here. To be noted: higher = more signal, called active from +8 up or from −8 down. In general terms: Resazurin is reduced to fluorescent resorufin, in cell work by metabolically active cells.
In assay [4] the target is Dihydroorotate dehydrogenase (quinone), mitochondrial (Plasmodium falciparum (isolate 3D7)) (UniProt Q08210). Briefly: inhibition of P. falciparum DHODH – biochemical, C-terminal His tag, absorbance 600 nm, primary screen (AID 1175).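 Also: recombinant parasite enzyme with a five histidine tag at its C terminus; test concentration not given here.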 To be noted: PfDHODH enzyme, DCIP absorbance 600 nm; higher = more signal, called active from +8 up or from −8 down.
Dihydroorotate dehydrogenase (quinone), mitochondrial (Plasmodium falciparum (isolate 3D7)), sequence (Q08210 whole entry, looked up): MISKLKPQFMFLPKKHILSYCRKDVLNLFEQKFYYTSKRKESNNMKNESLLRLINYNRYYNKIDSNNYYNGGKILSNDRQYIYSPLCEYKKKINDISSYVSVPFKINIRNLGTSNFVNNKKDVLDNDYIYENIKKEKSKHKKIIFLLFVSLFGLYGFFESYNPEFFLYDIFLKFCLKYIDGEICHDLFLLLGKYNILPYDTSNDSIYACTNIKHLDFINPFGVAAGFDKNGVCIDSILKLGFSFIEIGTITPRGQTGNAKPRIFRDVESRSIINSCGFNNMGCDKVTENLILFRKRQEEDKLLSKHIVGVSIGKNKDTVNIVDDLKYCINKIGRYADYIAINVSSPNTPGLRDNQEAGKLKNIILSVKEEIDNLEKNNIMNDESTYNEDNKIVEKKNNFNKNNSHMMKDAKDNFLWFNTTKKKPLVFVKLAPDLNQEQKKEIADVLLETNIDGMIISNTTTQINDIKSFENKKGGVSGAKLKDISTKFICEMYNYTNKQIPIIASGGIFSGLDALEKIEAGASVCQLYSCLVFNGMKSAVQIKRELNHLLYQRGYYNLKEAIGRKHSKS
A short description of assay [5]: inhibition of PAO1 biofilm formation – strain PAO1, LB-PBS medium, absorbance 600 nm, primary screen (AID 1176). Also: test concentration not given here. To be noted: P. aeruginosa PAO1 growth/biofilm, A600, 12 h; higher = more signal.
Assay [6] can be described thus: growth modulation of vineyard yeast isolate – strain RM11-1a, OD600, basal, 24 h, primary screen (AID 1177).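 Also: cultures grown under basal conditions with no added stressor; test concentration not given here.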 To be noted: S. cerevisiae RM11-1a growth, OD600, 24 h; higher = more signal, called active from +8 up or from −8 down.
Assay [7] is described as follows: growth of efflux-deficient E. coli DRC39 – strain DRC39, OD650, 24 h, E. coli filamentation inducers, primary screen (AID 1178).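 Also: growth measured as culture turbidity by optical density at 650 nm; test concentration not given here.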 To be noted: E. coli DRC39 acrAB, higher = more signal, called active from +8 up or from −8 down.
Assay [8] in a line: growth of efflux-deficient E. coli DRC39 – strain DRC39, OD650, 48 h, E. coli filamentation inducers, primary screen (AID 1179).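 Also: screen aims at cell division blockers that make cells filament.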 To be noted: E. coli DRC39 delta-acrAB growth, higher = more signal, called active from +8 up or from −8 down.
Assay [9] is described as follows: viability profiling in RPMI8226 myeloma cells – cell-based, resazurin fluorescence, basal, 24 h, PK04 Diversity Set, profiling panel (AID 1180).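 Also: RPMI8826 multiple myeloma cell line at 5000 cells per well; test concentration not given here.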 The note with it: higher = more signal.
Assay [10] concerns the target E3 ubiquitin-protein ligase XIAP (Homo sapiens) (UniProt P98170). Nature of the assay: small molecules binding XIAP protein – biophysical, small-molecule microarray, fluorescence 635 nm, primary screen (AID 1181).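 Also: score merges 667 nm emission and signal to noise over triplicate slides.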 To be noted: higher = more signal.

E3 ubiquitin-protein ligase XIAP (Homo sapiens), sequence (P98170 whole entry, looked up): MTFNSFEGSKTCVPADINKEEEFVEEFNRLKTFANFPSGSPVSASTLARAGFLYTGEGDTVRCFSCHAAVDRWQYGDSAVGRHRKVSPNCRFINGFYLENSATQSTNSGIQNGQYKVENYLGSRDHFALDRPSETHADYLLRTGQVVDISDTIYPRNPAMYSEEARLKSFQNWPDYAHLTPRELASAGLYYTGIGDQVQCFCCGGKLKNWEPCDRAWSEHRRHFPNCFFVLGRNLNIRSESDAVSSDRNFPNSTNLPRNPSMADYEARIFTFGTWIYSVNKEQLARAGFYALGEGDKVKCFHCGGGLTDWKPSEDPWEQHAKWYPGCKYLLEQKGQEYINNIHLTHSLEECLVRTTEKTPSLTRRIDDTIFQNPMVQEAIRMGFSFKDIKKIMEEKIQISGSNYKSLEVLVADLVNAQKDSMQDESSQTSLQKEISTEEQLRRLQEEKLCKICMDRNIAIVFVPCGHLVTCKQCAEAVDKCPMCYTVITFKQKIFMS

Turning to `COCCOC(=O)N1C(=O)[C@@]2(c3cc(C#CC4=CCCCC4)ccc31)[C@H](C(=O)Nc1nc3ccccc3s1)[C@H]1C(=O)O[C@H](c3ccccc3)[C@H](c3ccccc3)N1[C@@H]2c1ccc(OCCO)cc1`, the z-score is 0.366 in assay [1]; 1.05 (inactive) in [2]; 0.295 (inactive) in assay [3]; 4.33 (inactive) in assay [5]; 2.51 (inactive) in [6]; -1.26 (inactive) in assay [7]. The z-score in assay [8] is -2.09 (inactive); in assay [9], -0.0984. Further, the values for the composite z-score in assay [4] and in [10] were 0.0498 (inactive) and -0.106, respectively.

For `O=C(NCc1ccccc1)[C@@]1(CCS(=O)(=O)c2ccccc2)N=C(c2ccc(OCCCO)cc2)O[C@H]1c1ccccc1`, the z-score was 1.36 in [1]; 1.01 (inactive) in assay [2]; -0.705 (inactive) in assay [3]; -0.0304 (inactive) in [5]; 1.46 (inactive) in [6]; 0.714 (inactive) in assay [7]. In addition, the values for the z-score in assay [8] and in assay [9] were 1.62 (inactive) and 0.448, respectively. The composite z-score in assay [4] was 1.05 (inactive); in [10] it was 0.202.

For the compound `COC(=O)[C@@]1(Cc2ccc(OC)cc2)[C@H]2c3cc(C(=O)N4CCCC4)n(Cc4ccccc4)c3C[C@H]2CN1C(=O)c1ccccc1`, the z-score in assay [1] is -2.62; in assay [2] it was 1.04 (inactive); in assay [3], -0.912 (inactive); in assay [5], 0.219 (inactive); in [6] it was 0.479 (inactive); in [7], -0.559 (inactive). The z-score in assay [8] was 0.0434 (inactive); in [9], -3.16. For the same compound, the figures for the composite z-score in assay [4] and in assay [10] were -0.264 (inactive) and -0.065, respectively.

`O=C1C2C=CC(C(O)c3ccc(F)cc3)N(Nc3ccccc3F)C2C(=O)N1c1ccccc1` (stereo not given): the z-score was -0.395 in [1]; -1.9 (inactive) in assay [2]; -0.63 (inactive) in assay [3]; 0.599 (inactive) in assay [5]; 0.0815 (inactive) in assay [6]; -0.554 (inactive) in assay [7]. The values for the z-score in [8] and in [9] were -0.184 (inactive) and -0.292, respectively. The figures for the composite z-score in assay [4] and in [10] were 0.306 (inactive) and 0.0029, respectively.

With `COCCOC(=O)N1C(=O)[C@@]2(c3cc(C#Cc4ccc(OC)cc4)ccc31)[C@H](c1ccccc1OCCO)N1[C@H](c3ccccc3)[C@H](c3ccccc3)OC(=O)[C@H]1[C@@H]2C(=O)N1CCN(c2ncccn2)CC1`, the z-score was 0.214 in assay [1]; 2.12 (inactive) in assay [2]; -0.539 (inactive) in assay [3]; 1.64 (inactive) in assay [5]; 3.89 (inactive) in assay [6]; 0.0722 (inactive) in [7]. The z-score was 0.857 (inactive) in assay [8] and 0.0636 in assay [9]. Besides, the composite z-score in assay [4] was 0.478 (inactive); in [10], 0.397.

For the compound `COCCOC(=O)N1C(=O)[C@@]2(c3cc(C#Cc4ccc(OC)cc4)ccc31)[C@H](c1ccc(O)cc1)N1[C@H](c3ccccc3)[C@H](c3ccccc3)OC(=O)[C@H]1[C@@H]2C(=O)NC[C@H](O)c1ccccc1`, the z-score in [1] was -0.372; in assay [2], 0.895 (inactive); in [3], -0.5 (inactive); in assay [5], 0.429 (inactive); in assay [6], 0.95 (inactive); in [7], 0.351 (inactive). In addition, the z-score in assay [8] is -0.206 (inactive); in [9] it was -0.573. Besides, the composite z-score in [4] is 1.49 (inactive); in assay [10], -0.296.

Consider `C=CC[C@@]1(C(N)=O)N=C(c2ccc(OCCCO)cc2)O[C@@H]1c1ccccc1CN=[N+]=[N-]`, for which the z-score in [1] is 0.165; in assay [2], -0.935 (inactive); in assay [3] it was 0.348 (inactive); in assay [5], 0.426 (inactive); in assay [6], -0.742 (inactive); in assay [7], 0.793 (inactive). Besides, the z-score in [8] is -0.597 (inactive); in assay [9] it was 0.093. Further, the composite z-score was -0.0357 (inactive) in assay [4] and -0.201 in assay [10].

For the compound `C=C(C)C1C(=C)CN([C@H](CO)c2ccccc2)C1=O` (stereo not given in full), the z-score in assay [1] was 1.04; in assay [2] it was -2.16 (inactive); in assay [3] it was 0.267 (inactive); in [5] it was -0.611 (inactive); in [6], 0.229 (inactive); in assay [7] it was 0.692 (inactive). The z-score in assay [8] is -0.829 (inactive); in assay [9] it was -0.403. Moreover, the composite z-score in [4] was -0.232 (inactive); in assay [10], -0.11.

`CC(=O)NCCCC[C@@H]1NC(=O)[C@@H]2C[C@H](C(=O)NCCCCCCNC(=O)CS)[C@H](c3cccc(OCCO)c3)N2C1=O`: the z-score is -0.396 in assay [1]; 0.174 (inactive) in [2]; -0.449 (inactive) in assay [3]; 0.752 (inactive) in assay [5]; -0.407 (inactive) in assay [6]; 0.293 (inactive) in assay [7]. Further, the z-score in assay [8] was 0.367 (inactive); in [9], -1.05. The composite z-score is -0.424 (inactive) in assay [4] and -0.0791 in [10].

As for `COc1ccc(C(O)C2C=CC3C(=O)NC(=O)C3N2Nc2ccccn2)c2ccccc12` (stereo not given), the z-score in [1] was -1.07; in [2] it was -0.33 (inactive); in assay [3], -0.782 (inactive); in [5], 1.26 (inactive); in assay [6], 0.75 (inactive); in [7], -0.272 (inactive). Also, the figures for the z-score in assay [8] and in assay [9] were -0.571 (inactive) and -1.24, respectively. The composite z-score in assay [4] was 0.977 (inactive); in assay [10], 0.246.

Turning to `CCCCCCC#C[Si](O[C@H](c1ccccc1)c1cn([C@H](CO)Cc2ccccc2)nn1)(C(C)C)C(C)C`, the z-score was 1.13 in assay [1]; -1.93 (inactive) in assay [2]; 0.389 (inactive) in assay [3]; 0.395 (inactive) in assay [5]; -0.297 (inactive) in [6]; 0.953 (inactive) in [7]. Moreover, the z-score in assay [8] was 1.57 (inactive); in assay [9] it was 0.881. Further, the values for the composite z-score in [4] and in [10] were -3.69 (inactive) and -0.157, respectively.
